Most compounds without a hit are left out; they make up all but 10% or so of the library.
KB-V1 MDR tox = qHTS assay for MDR1-selective chemotherapeutics: Primary screen using the drug-selected MDR subline cells KB-V1. KB-V1 MDR cells viability, CellTiter-Glo, 72 h. Potency, µM (highest dose often 46.1 µM), most hits filed as cytotoxic. 3.4% of 400,000 active; further: on the % scale 0 is the no-effect control and ±100 the full control effect; nearly all actives have a fitted effect of over 60% in size
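qHTS viability screen in drug-selected KB-V1 MDR cells: 72 h compound treatment at 37 degrees C, ATP luminescence end point.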
SW480 rerep = A quantitative high throughput screen for small molecules that induce DNA re-replication in SW480 colon adenocarcinoma cells. 1.8% of 340,000 active. Potency, µM (top dose mostly 46.1 µM), for the others: top-dose re-replication activation, actives largely listed as activators. SW480 DNA re-replication, Hoechst DNA content imaging, 48 h; further: % of control where 0% means no effect; nearly all actives have a fitted effect of over 55% in size
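Per well, 250 cells were exposed to pinned compound for 48 hr. Nuclear DNA was visualised with Hoechst (40 min, 37 C) and total object intensity recorded by fluorescence scanning.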
VP16 counter = VP16 counterscreen qHTS for inhibitors of ROR gamma transcriptional activity; 3.5% of 310,000 active; Drosophila S2 Gal4-VP16 UAS-luciferase, luminescence, 20 h; Potency, µM (doses to about 53.6 µM), inactives show top-dose activity, negative = inhibition, hits mostly inhibitors;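 further: Gal4-VP16 expression switched on by copper sulfate through the metallothionein promoter; on the % scale 0 is the no-effect control and ±100 the full control effect; nearly all actives have a fitted effect of over 50% in size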
MCF10A rerep = A quantitative high throughput screen for small molecules that induce DNA re-replication in MCF 10a normal breast cells. Potency, µM (titrated, usually from 46.1 µM), without a hit: at the top dose activity, positive = re-replication, usual class: activators. 2.9% of 350,000 active. MCF 10A DNA re-replication, Hoechst nuclear intensity, 48 h; further: % of control where 0% means no effect; nearly all actives have a fitted effect of over 50% in size
KB-3-1 cytotox = qHTS assay for MDR1-selective chemotherapeutics: Primary screen using the parental adenocarcinoma cell KB-3-1. 1.4% of 400,000 active. AID 1347075, 2019. Potency, µM (titrated, usually from 46.1 µM), hits mostly cytotoxic. KB-3-1 viability, CellTiter-Glo ATP luminescence, 72 h; further: on the % scale 0 is the no-effect control and ±100 the full control effect; nearly all actives have a fitted effect of over 60% in size
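KB-3-1 parental drug-naive adenocarcinoma cells in DMEM/10% FBS, incubated 72 h at 37 C with pin-transferred compounds across a concentration series. Viability by CellTiter-Glo luminescence; concentration-response curves fitted after normalization.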
RORg inh = qHTS for inhibitors of ROR gamma transcriptional activity; Nuclear receptor ROR-gamma (Mus musculus), P51450; Drosophila S2 Gal4-RORgamma UAS-luciferase reporter, 20 h; Potency, µM (highest dose often 53.6 µM), for the others: at the top dose activity change, negative = inhibition, usual class: inhibitors; 5.4% of 310,000 active; further: on the % scale 0 is the no-effect control and ±100 the full control effect; nearly all actives have a fitted effect of over 60% in size
Target sequence (P51450 whole entry, looked up, the tested form may be a part): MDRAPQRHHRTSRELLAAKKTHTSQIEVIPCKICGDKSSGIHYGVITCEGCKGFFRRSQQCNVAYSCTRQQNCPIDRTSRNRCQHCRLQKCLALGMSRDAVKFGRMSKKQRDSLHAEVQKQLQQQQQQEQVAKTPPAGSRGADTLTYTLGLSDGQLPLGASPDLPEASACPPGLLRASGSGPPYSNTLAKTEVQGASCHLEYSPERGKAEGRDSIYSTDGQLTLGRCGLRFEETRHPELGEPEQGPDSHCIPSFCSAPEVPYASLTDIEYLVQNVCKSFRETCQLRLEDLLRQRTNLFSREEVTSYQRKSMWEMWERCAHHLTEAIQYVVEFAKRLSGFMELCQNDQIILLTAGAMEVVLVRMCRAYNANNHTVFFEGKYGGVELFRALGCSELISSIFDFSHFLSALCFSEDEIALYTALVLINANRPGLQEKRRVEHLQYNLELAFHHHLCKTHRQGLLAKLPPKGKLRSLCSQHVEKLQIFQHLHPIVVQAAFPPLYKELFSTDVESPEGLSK
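ROR gamma transcriptional activity was tracked as Gal4-UAS luciferase output in stably transfected Drosophila Schneider cells, with compound added 1 hr before 700 uM copper sulfate induction and a 20 hr ambient-temperature incubation.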
Numbers without * were called inactive; i = inactive; ? = inconclusive; . = not tested or not shown. The call rests on the fitted dose curve; in most records, active means well fitted curve in the direction sought with a large enough effect; inconclusive means small, poorly fitted or top-dose-only effect, or another doubt; inactive means no such curve, though single readings can be large; an effect the other way counts as inactive or inconclusive. Potency means the concentration at half of the fitted maximal effect.

SMILES	KB-V1 MDR tox	SW480 rerep	VP16 counter	MCF10A rerep	KB-3-1 cytotox	RORg inh
CC(C)[C@@H]1Cc2[nH]c(=S)[nH]c(=O)c2[C@H](C)O1	5.8µM*	.	.	.	8.2µM*	.
Cc1ccc(NC(=O)CNc2ccc(Cl)c(Cl)c2)cc1S(=O)(=O)N(C)C	20.6µM*	.	?	12.6%	?	?
COc1ccc([C@@H]2C[C@H]3CN(Cc4ccccc4OC)C(=O)[C@]34CCCN24)cc1C	i	18.7%	0.6%	-1.4%	i	-6.0%
CC(C)CC(N)c1csc(Nc2ccc(C(F)(F)F)cn2)n1 (stereo not drawn)	16.4µM*	.	.	.	?	.
NC(=NCCc1ccc(Cl)cc1)NS(=O)(=O)c1ccccc1	i	12.3%	-1.3%	0.3%	i	10.3%
NC(=O)c1ccc2nc(-c3ccc(Oc4ccc(Cl)cc4)cc3)[nH]c2c1	i	.	?	.	i	?
COc1ccc(-c2cc3nc(C)c(CCC(=O)N4CCN(c5ccccc5)CC4)c(C)n3n2)c(OC)c1	?	.	.	.	i	.
N#Cc1c(Nc2ccccc2)[n+]([O-])c2ccc(Cl)cc2[n+]1[O-]	i	2.91µM*	.	16.2%	?	.
CCOc1ccc(-c2cn(-c3ccccc3OC)c(=S)[nH]2)cc1	?	?	8.91µM*	?	?	3.55µM*
Cn1nc(C(F)(F)F)c2cc(NC(=O)OCc3ccc(F)cc3)sc21	?	-5.6%	-12.1%	?	i	?
O=C(O)c1ccc(NS(=O)(=O)c2ccsc2C(=O)O)c(O)c1	.	.	-4.4%	.	.	-14.3%
COc1cccc2cc(-c3cc(=O)oc4cc(C)c(OCC(C)=O)cc34)oc12	i	6.51µM*	0.0%	19.8%	?	0.8%
CC(=O)NC(CC(=O)N(C)C1CCCCC1)c1ccccc1 (stereo not drawn)	i	-10.4%	-0.8%	-6.4%	i	18.1%
Cc1cc(O)c(C(=O)/C=C/c2ccc(Cl)cc2)c(=O)o1	?	-1.4%	-16.7%	?	16.4µM*	15.5%
CSC(=Nc1ccccc1)C(C#N)c1nc2ccccc2[nH]1 (stereo not drawn)	i	-22.7%	-14.1%	-1.0%	i	5.62µM*
Cc1ccc(NC(=O)CC2Nc3ccccc3NC2=O)cc1C (stereo not drawn)	i	.	.	.	i	.
CCc1ccccc1NC(=O)c1noc2c1CC(C(C)(C)C)CC2 (stereo not drawn)	i	.	.	.	i	.
Cn1c(=O)c(C(=O)COC(=O)c2cc(C3CC3)nc3ccccc23)c(N)n(Cc2ccccc2)c1=O	?	7.6%	-9.8%	?	i	-6.5%
Cc1cc(C)c2c(=O)cc(C(=O)Nc3ccc(S(=O)(=O)N(C)Cc4ccccc4)cc3)oc2c1	i	.	.	.	i	.
Cc1nc2cccnc2n1-c1cccc(C(=O)NCc2ccc(OC(C)C)cc2)c1	i	.	.	.	i	.
CC(=O)c1ccc(-c2ccc(-c3cc(=O)oc4c(C(C)C)ccc(C)c34)cc2)cc1	i	-9.8%	11.2µM*	?	i	?
O=C(C1CCCN(c2ncnc3c2nc2n3CCCCC2)C1)N1CCN(c2cccc(Cl)c2)CC1 (stereo not drawn)	23.1µM*	-32.9%	-15.3%	?	?	?
COc1ccccc1-c1ccc2c(c1)C(C)(Cc1cc(Cl)ccc1C(F)(F)F)C(=O)N2 (stereo not drawn)	20.6µM*	.	.	.	?	.
Oc1ccccc1Nc1nc(-c2ccccc2O)nc2ccccc12	i	-1.9%	-6.9%	4.4%	i	0.1%
COC(=O)c1ccc2nc(C)cc(Nc3cccc(Cl)c3C)c2c1	i	.	.	.	i	.
SMILES	KB-V1 MDR tox	SW480 rerep	VP16 counter	MCF10A rerep	KB-3-1 cytotox	RORg inh
Cc1cccc(-c2cc3nc4c(c(N5CCCC(O)C5)n3n2)CCC4)c1 (stereo not drawn)	?	6.5%	-1.8%	3.6%	i	-4.3%
COc1ccc(Nc2ncnc3scc(-c4ccc(F)cc4)c23)cc1	?	.	.	.	i	.
O=C(CSc1nncs1)Nc1nnc(-c2ccccc2)o1	i	-7.6%	?	2.5%	i	11.2µM*
O=c1c2ccccc2nc(-c2ccc(Cl)cc2)n1CCCCOc1ccc(F)cc1	i	.	.	.	i	.
O=C(NC(=S)N1CCCCCC1)c1ccccc1Cl	i	5.5%	1µM*	14.6%	i	0.794µM*
Cc1nc2ccccn2c1C(=O)NCc1ccc2c(c1)OCO2	16.4µM*	6.6%	?	2.2%	i	?
Cc1coc2cc3oc(=O)c(CCC(=O)NCc4ccccc4Cl)c(C)c3cc12	i	.	.	.	i	.
CCOc1ccccc1NC(=S)NCC1CCCO1 (stereo not drawn)	i	-12.5%	?	-2.1%	i	11.2µM*
CCn1cc2nc(SCc3ccccc3F)n(Cc3ccc(C)cc3)c(=O)c2n1	i	.	.	.	i	.
COC(=O)Nc1ccc(S(=O)(=O)N2CCCCCC2)cc1	18.4µM*	19.4%	-2.7%	?	i	33.3%
CC1(C)CC(C(CC(=O)O)c2ccccc2)CCO1 (stereo not drawn)	i	-4.0%	-2.9%	-5.5%	i	-6.7%
N#C/C(=C/c1ccncc1)c1nc2ccccc2s1	i	1.3%	?	?	i	-43.7%
c1ccc(-c2ccncc2)nc1	i	-10.5%	.	1.4%	i	.
Cc1ccc2nc(NC(=O)CN(C)S(=O)(=O)c3ccc(Br)s3)sc2c1	?	?	8.0%	23.1µM*	?	?
